Experimental data from PubChem BioAssay (NCATS).
Inconclusive results are not listed. The source made the active and inactive calls. Calls follow the shape of the dose curve; as a rule, active = well fitted curve in the direction sought with a large enough effect; inconclusive = small, poorly fitted or top-dose-only effect, or another doubt; inactive = no such curve, though single readings can be large; an effect the other way counts as inactive or inconclusive.

Columns and labels:
[1] = qHTS of pediatric cancer cell lines to identify multiple opportunities for drug repurposing: Primary screen for TC32 cells (AID 1347089); also: nearly all actives have a fitted effect of over 60% in size; also: potency is read from the fitted curve at half-maximal effect
How it was run: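 Measured quantity: luminescence from CellTiter-Glo, reflecting metabolically active TC32 cells following 48 h of compound. Curves came straight from multi-point titrations, with 8 or 11 points in primary and 11 in confirmatory screening.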

[2] = qHTS of pediatric cancer cell lines to identify multiple opportunities for drug repurposing: Primary screen for DAOY cells (AID 1347090); also: nearly all actives have a fitted effect of over 55% in size; also: potency is read from the fitted curve at half-maximal effect
How it was run: (§1)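 Viability measured as metabolically active cells via CellTiter-Glo luminescence following 48 hours of compound exposure, 11-point dilutions in confirmatory testing. 500-1,000 cells/well plated 5 hours before dosing; controls were DMSO and 2.3 µM bortezomib.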

[3] = qHTS of pediatric cancer cell lines to identify multiple opportunities for drug repurposing: Primary screen for SJ-GBM2 cells (AID 1347091); also: potency is read from the fitted curve at half-maximal effect
How it was run: as §1

[4] = qHTS of pediatric cancer cell lines to identify multiple opportunities for drug repurposing: Primary screen for A673 cells (AID 1347092); also: nearly all actives have a fitted effect of over 45% in size; also: potency is read from the fitted curve at half-maximal effect
How it was run: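 Cells are plated, rested 5 h, dosed by pintool, incubated 48 h, then lysed with CellTiter-Glo and read by luminescence. DMSO is the neutral control; bortezomib at 2.3 uM final is the positive control.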

[5] = qHTS of pediatric cancer cell lines to identify multiple opportunities for drug repurposing: Primary screen for SK-N-MC cells (AID 1347093); also: potency is read from the fitted curve at half-maximal effect
How it was run: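 Metabolically active cells were quantified by ATP-dependent luminescence (CellTiter-Glo, 15 min at room temperature) following 48 h treatment. Cells had been plated at 500-1,000 per well and settled for 5 h beforehand.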

[6] = qHTS of pediatric cancer cell lines to identify multiple opportunities for drug repurposing: Primary screen for BT-37 cells (AID 1347094); also: potency is read from the fitted curve at half-maximal effect
How it was run: (§2)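 ATP-based luminescence (CellTiter-Glo) quantifies viability after a 48-hour exposure. Compounds are dosed across 8 or 11 final concentrations; DMSO and 2.3 µM bortezomib serve as controls.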

[7] = qHTS of pediatric cancer cell lines to identify multiple opportunities for drug repurposing: Primary screen for NB-EBc1 cells (AID 1347095); also: potency is read from the fitted curve at half-maximal effect
How it was run: as §2

[8] = qHTS of pediatric cancer cell lines to identify multiple opportunities for drug repurposing: Primary screen for U-2 OS cells (AID 1347096); also: nearly all actives have a fitted effect of over 50% in size; also: potency is read from the fitted curve at half-maximal effect
How it was run: (§3)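 Viability after 48 h compound treatment at 37C, 500-1,000 cells/well, read as ATP luminescence with CellTiter-Glo. Primary screens used 11-point (MIPE, 0.78 nM-46 µM) or 8-point (NPC, 0.59 nM-46 µM) final concentrations; follow-up screens used 11-point dilutions.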

[9] = qHTS of pediatric cancer cell lines to identify multiple opportunities for drug repurposing: Primary screen for Saos-2 cells (AID 1347097); also: nearly all actives have a fitted effect of over 40% in size; also: potency is read from the fitted curve at half-maximal effect
How it was run: as §2

[10] = qHTS of pediatric cancer cell lines to identify multiple opportunities for drug repurposing: Primary screen for SK-N-SH cells (AID 1347098); also: nearly all actives have a fitted effect of over 65% in size; also: potency is read from the fitted curve at half-maximal effect
How it was run: (§4)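 Cells (500-1,000/well) rested 5 h, then received compounds for 48 h; metabolically active cells were measured by CellTiter-Glo luminescence. Final concentrations spanned up to 46 µM (MIPE, 11-point) or 0.59 nM-46 µM (NPC, 8-point) in primary screens, 11-point in follow-ups.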

[11] = qHTS of pediatric cancer cell lines to identify multiple opportunities for drug repurposing: Primary screen for NB1643 cells (AID 1347099); also: nearly all actives have a fitted effect of over 50% in size; also: potency is read from the fitted curve at half-maximal effect
How it was run: as §2

[12] = qHTS of pediatric cancer cell lines to identify multiple opportunities for drug repurposing: Primary screen for LAN-5 cells (AID 1347100); also: potency is read from the fitted curve at half-maximal effect
How it was run: as §3

[13] = qHTS of pediatric cancer cell lines to identify multiple opportunities for drug repurposing: Primary screen for BT-12 cells (AID 1347101); also: nearly all actives have a fitted effect of over 25% in size; also: potency is read from the fitted curve at half-maximal effect
How it was run: as §4

[14] = qHTS of pediatric cancer cell lines to identify multiple opportunities for drug repurposing: Primary screen for Rh18 cells (AID 1347102); also: nearly all actives have a fitted effect of over 65% in size; also: potency is read from the fitted curve at half-maximal effect
How it was run: as §3

[15] = qHTS of pediatric cancer cell lines to identify multiple opportunities for drug repurposing: Primary screen for OHS-50 cells (AID 1347103); also: nearly all actives have a fitted effect of over 40% in size; also: potency is read from the fitted curve at half-maximal effect
How it was run: as §4

[16] = qHTS of pediatric cancer cell lines to identify multiple opportunities for drug repurposing: Primary screen for RD cells (AID 1347104); also: nearly all actives have a fitted effect of over 55% in size; also: potency is read from the fitted curve at half-maximal effect
How it was run: as §2

[17] = qHTS of pediatric cancer cell lines to identify multiple opportunities for drug repurposing: Primary screen for MG 63 (6-TG R) cells (AID 1347105); also: nearly all actives have a fitted effect of over 50% in size; also: potency is read from the fitted curve at half-maximal effect
How it was run: as §2

[18] = qHTS of pediatric cancer cell lines to identify multiple opportunities for drug repurposing: Primary screen for control Hh wild type fibroblast cells (AID 1347106); also: nearly all actives have a fitted effect of over 55% in size; also: potency is read from the fitted curve at half-maximal effect
How it was run: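 Cells (500-1,000/well) in growth media were settled 5 h at 37 degrees C, then given compounds for 48 h. Viability was read as CellTiter-Glo luminescence. Primary runs used MIPE at 11 points (0.78 nM-46 µM) and NPC at 8 points (0.59 nM-46 µM); follow-ups used 11 points.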

[19] = target: Tyrosine-protein phosphatase non-receptor type substrate 1 (Homo sapiens) + Leukocyte surface antigen CD47 (Homo sapiens) (UniProt P78324+Q08722); assay: CD47-SIRPalpha protein protein interaction - Alpha assay qHTS validation (AID 1347059);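 also: bead proximity luminescence from CD47 binding SIRPalpha after compound preincubation with SIRPalpha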
Sequence of Tyrosine-protein phosphatase non-receptor type substrate 1 (Homo sapiens) + Leukocyte surface antigen CD47 (Homo sapiens) (P78324 whole entry, looked up): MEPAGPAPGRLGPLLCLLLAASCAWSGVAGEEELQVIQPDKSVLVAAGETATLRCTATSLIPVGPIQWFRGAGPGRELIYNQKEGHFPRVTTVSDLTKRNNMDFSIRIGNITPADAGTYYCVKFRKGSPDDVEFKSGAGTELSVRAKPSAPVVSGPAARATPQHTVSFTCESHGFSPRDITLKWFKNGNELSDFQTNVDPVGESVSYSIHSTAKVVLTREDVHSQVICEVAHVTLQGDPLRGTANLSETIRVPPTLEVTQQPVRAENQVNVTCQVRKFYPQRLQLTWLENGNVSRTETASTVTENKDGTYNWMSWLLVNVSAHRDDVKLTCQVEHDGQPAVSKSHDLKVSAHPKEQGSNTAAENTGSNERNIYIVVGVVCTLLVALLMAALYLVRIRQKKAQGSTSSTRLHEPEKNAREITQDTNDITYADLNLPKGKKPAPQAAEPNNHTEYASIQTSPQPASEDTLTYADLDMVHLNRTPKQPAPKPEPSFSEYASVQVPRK
Sequence of Tyrosine-protein phosphatase non-receptor type substrate 1 (Homo sapiens) + Leukocyte surface antigen CD47 (Homo sapiens) (Q08722 whole entry, looked up): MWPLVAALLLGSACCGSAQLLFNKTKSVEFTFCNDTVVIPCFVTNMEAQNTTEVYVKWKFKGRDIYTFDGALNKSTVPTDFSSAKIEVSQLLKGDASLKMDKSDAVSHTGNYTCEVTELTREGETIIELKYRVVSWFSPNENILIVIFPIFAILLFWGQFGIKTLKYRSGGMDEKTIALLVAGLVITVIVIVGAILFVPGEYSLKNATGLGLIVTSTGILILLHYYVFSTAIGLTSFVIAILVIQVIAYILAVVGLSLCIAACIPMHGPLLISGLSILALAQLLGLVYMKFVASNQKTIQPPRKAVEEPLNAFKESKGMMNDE
How it was run: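 SIRPalpha-biotin 25 nM + cpd, 30 min RT, dark; add CD47-His 12.5 nM, 30 min; add Ni-NTA/SAV beads 10 ug/mL, 30 min; AlphaScreen. Buffer PBS pH 7.4 + 0.05% IGEPAL CA-630. Non-biotinylated SIRPalpha as control inhibitor.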

[20] = target: Parathyroid hormone/parathyroid hormone-related peptide receptor (Homo sapiens) (UniProt Q03431); assay: qHTS for PTHR1 Agonists: Optimization Screen against the NCGC LOPAC library (AID 1347079);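 also: GloSensor cAMP luminescence in HEK-293 GP2 cells expressing human PTHR1 with IBMX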
Sequence of Parathyroid hormone/parathyroid hormone-related peptide receptor (Homo sapiens) (Q03431 whole entry, looked up): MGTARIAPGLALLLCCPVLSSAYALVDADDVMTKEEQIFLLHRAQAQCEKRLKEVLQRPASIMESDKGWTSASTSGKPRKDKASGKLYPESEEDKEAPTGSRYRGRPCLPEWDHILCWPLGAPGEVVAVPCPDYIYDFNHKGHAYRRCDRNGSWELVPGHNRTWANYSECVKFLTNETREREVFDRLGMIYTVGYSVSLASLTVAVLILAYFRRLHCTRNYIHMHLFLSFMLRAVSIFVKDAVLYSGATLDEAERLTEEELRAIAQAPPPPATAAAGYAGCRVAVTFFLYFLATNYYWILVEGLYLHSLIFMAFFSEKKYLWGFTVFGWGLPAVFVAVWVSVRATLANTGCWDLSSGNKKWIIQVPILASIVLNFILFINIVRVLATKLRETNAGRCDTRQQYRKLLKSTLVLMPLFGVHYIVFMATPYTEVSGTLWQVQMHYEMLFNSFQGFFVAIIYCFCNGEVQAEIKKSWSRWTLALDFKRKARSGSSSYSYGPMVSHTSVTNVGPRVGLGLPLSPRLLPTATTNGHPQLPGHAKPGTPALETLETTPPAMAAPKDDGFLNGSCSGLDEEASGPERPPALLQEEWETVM
How it was run: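 HEK-293 GP2 cells, PTHR1 + GloSensor cAMP; 3000 cells/well, o/n. Luciferin + IBMX 0.5mM each (stock), 1 hr 37C. Cpd titration, 1 hr 37C. Lum after 15 min RT. Ctrl M-PTH(1-15) top 10uM.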

Compound	Potency [1]	Potency [2]	Potency [3]	Potency [4]	Potency [5]	Potency [6]	Potency [7]	Potency [8]	Potency [9]	Potency [10]	Potency [11]	Potency [12]	Potency [13]	Potency [14]	Potency [15]	Potency [16]	Potency [17]	Potency [18]	outcome [19]	outcome [20]
Nc1ccccc1NC(=O)c1ccc(CNC(=O)OCc2cccnc2)cc1	8290 nM (active)	4690 nM (active)	4180 nM (active)	1480 nM (active)	93.5 nM (active)	3850 nM (active)	1320 nM (active)	1870 nM (active)	2350 nM (active)	17100 nM (active)	1870 nM (active)	833 nM (active)	7690 nM (active)	2960 nM (active)	863 nM (active)	5260 nM (active)	4690 nM (active)	20900 nM (active)	–	–
Cc1nc(Nc2n[nH]c3c2CN(C(=O)N[C@H](CN(C)C)c2ccccc2)C3(C)C)c2sccc2n1	739 nM (active)	11800 nM (active)	1050 nM (active)	14.8 nM (active)	33.2 nM (active)	611 nM (active)	10500 nM (active)	9350 nM (active)	1660 nM (active)	17100 nM (active)	935 nM (active)	418 nM (active)	2430 nM (active)	1320 nM (active)	3.2 nM (active)	2960 nM (active)	9350 nM (active)	14800 nM (active)	–	–
Nc1ncnc2c1c(-c1cnc3[nH]ccc3c1)nn2C1CCCC1	5870 nM (active)	3720 nM (active)	132 nM (active)	1870 nM (active)	66.2 nM (active)	1720 nM (active)	469 nM (active)	2350 nM (active)	–	2150 nM (active)	5900 nM (active)	1050 nM (active)	1370 nM (active)	526 nM (active)	68.5 nM (active)	1870 nM (active)	118 nM (active)	1320 nM (active)	–	–
CC(C)C[C@H](NC(=O)CNC(=O)c1cc(Cl)ccc1Cl)B(O)O	2940 nM (active)	235 nM (active)	187 nM (active)	1480 nM (active)	148 nM (active)	485 nM (active)	526 nM (active)	743 nM (active)	18700 nM (active)	383 nM (active)	590 nM (active)	–	344 nM (active)	235 nM (active)	6110 nM (active)	1320 nM (active)	235 nM (active)	–	–	–
CC1(C)CCC(c2ccc(Cl)cc2)=C(CN2CCN(c3ccc(C(=O)NS(=O)(=O)c4ccc(N[C@H](CCN5CCOCC5)CSc5ccccc5)c(S(=O)(=O)C(F)(F)F)c4)cc3)CC2)C1	inactive	7430 nM (active)	23.5 nM (active)	4690 nM (active)	11.8 nM (active)	13700 nM (active)	18.7 nM (active)	7430 nM (active)	4180 nM (active)	24100 nM (active)	9.3 nM (active)	9.3 nM (active)	15300 nM (active)	29.6 nM (active)	–	10500 nM (active)	9350 nM (active)	inactive	–	–
Cc1ccc(-c2ncn(-c3ccc(Nc4nccc(-c5cccc(N6CCOCC6)c5)n4)cc3)n2)cn1	330 nM (active)	187 nM (active)	105 nM (active)	93.5 nM (active)	66.2 nM (active)	122 nM (active)	209 nM (active)	235 nM (active)	93.5 nM (active)	383 nM (active)	52.6 nM (active)	–	122 nM (active)	52.6 nM (active)	217 nM (active)	105 nM (active)	93.5 nM (active)	166 nM (active)	–	–
CC=C1NC(=O)[C@H]2CSSCCC=C[C@H](CC(=O)N[C@H](C(C)C)C(=O)N2)OC(=O)[C@H](C(C)C)NC1=O	58.7 nM (active)	29.6 nM (active)	14.8 nM (active)	11.8 nM (active)	10.5 nM (active)	10.9 nM (active)	29.6 nM (active)	29.6 nM (active)	11.8 nM (active)	121 nM (active)	9.3 nM (active)	9.3 nM (active)	12.2 nM (active)	5.3 nM (active)	19.3 nM (active)	–	11.8 nM (active)	52.6 nM (active)	–	–
O=c1c2ccccc2nc2n1CCc1c-2[nH]c2ccccc12	inactive	inactive	inactive	inactive	inactive	–	inactive	inactive	inactive	inactive	inactive	inactive	–	inactive	inactive	inactive	inactive	inactive	inactive	inactive
O=C(NCCCNc1nc(Nc2cccc(NC(=O)N3CCCC3)c2)ncc1I)c1cccs1	2620 nM (active)	14800 nM (active)	2960 nM (active)	7430 nM (active)	1320 nM (active)	24300 nM (active)	23500 nM (active)	inactive	3320 nM (active)	17100 nM (active)	11800 nM (active)	833 nM (active)	24300 nM (active)	14800 nM (active)	24300 nM (active)	–	3720 nM (active)	–	–	–
Nc1ccn([C@@H]2CS[C@H](CO)O2)c(=O)n1	inactive	inactive	inactive	inactive	inactive	inactive	inactive	inactive	inactive	inactive	inactive	inactive	inactive	inactive	inactive	–	inactive	–	–	–
